This passage reports Potency results from PubChem BioAssay AID588342 (National Center for Advancing Translational Sciences (NCATS), 2011).

Among all 360,000 compounds or so, about 25,000 (6.9%) were called active. Entries that show only a call come without a potency. Roughly 9% stayed inconclusive and do not appear here. The call rests on the fitted dose curve; in most records, active means well fitted inhibition curve with a large enough effect; inconclusive means small, poorly fitted or top-dose-only effect; inactive means flat fitted curve, though single readings scatter. Many of the other results were omitted from the sample, so actives are more common in it than they were.
Potency means the concentration at half of the fitted maximal effect.

In this test the target is Luciferin 4-monooxygenase (Photinus pyralis) (UniProt P08659). As to the kind of experiment: qHTS profiling assay for firefly luciferase inhibitor/activator using purifed enzyme and Km concentrations of substrates (counterscreen for miR-21 project). Further: nearly all actives have a fitted effect of over 55% in size. The note with it: purified FLuc, luminescence inhibition; series mostly up to 57.5 µM. The method in brief: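 Purified P. pyralis luciferase, 10 nM final, with Km-level 10 uM D-luciferin and 10 uM ATP in 50 mM Tris acetate pH 7.5, 10 mM Mg acetate, 0.01% Tween-20, 0.05% BSA; 6-point qHTS titration about 60 µM downward; luminescence read.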
Luciferin 4-monooxygenase (Photinus pyralis), sequence (P08659 whole entry, looked up): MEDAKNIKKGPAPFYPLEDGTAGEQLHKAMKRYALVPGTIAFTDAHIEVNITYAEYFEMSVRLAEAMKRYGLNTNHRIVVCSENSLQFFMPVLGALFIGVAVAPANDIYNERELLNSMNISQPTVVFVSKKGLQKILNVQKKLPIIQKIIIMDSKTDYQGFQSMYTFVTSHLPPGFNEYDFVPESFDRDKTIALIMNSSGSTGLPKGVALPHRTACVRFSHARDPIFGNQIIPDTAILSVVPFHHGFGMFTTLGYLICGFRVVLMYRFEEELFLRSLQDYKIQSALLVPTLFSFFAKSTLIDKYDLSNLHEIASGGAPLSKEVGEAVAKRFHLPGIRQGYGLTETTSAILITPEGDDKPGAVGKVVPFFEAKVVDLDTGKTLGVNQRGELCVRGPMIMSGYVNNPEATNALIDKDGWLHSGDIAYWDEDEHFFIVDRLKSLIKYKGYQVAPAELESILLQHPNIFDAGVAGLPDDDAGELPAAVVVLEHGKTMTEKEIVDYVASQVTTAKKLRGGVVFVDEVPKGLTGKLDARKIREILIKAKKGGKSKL
A general note: In qHTS, concentration-response curves come from the screen itself.
For the compound `CCCc1cc(-c2n[nH]c(=S)n2CC)c2ccccc2n1`, the Potency result was “inactive”.

As to `Cc1ccccc1-c1nc2scc(CCNC(=O)C(=O)Nc3ccc(F)cc3F)n2n1`, the Potency entry was “inactive”.

For the compound `COC(=O)c1cnn(-c2ccc(C(=O)Nc3ccc(OC(F)(F)F)cc3)cc2)c1N`, the Potency entry is “inactive”.

Take `CCCc1ccc(OCC(O)CN2CCN(CCO)CC2)cc1` (configuration not stated): the Potency result was “inactive”.

`O=[N+]([O-])c1cc(S(=O)(=O)NCCc2ccccn2)ccc1Cl`: the Potency result is “inactive”.

As to `CCN1/C(=C/C(=S)Nc2ccccc2)Sc2ccccc21`, the Potency is 10.7 µM (active).

On to `COc1cc(CN2CCC(C(N)=O)CC2)ccc1OCc1ccccc1`, for which the Potency is 10.7 µM (active).

On to `COC(=O)[C@H](Cc1ccccc1)NC(=O)Nc1ccc(OC)cc1`, for which the Potency entry was “inactive”.

As for `Cc1ccc(-n2ncc(C(=O)N(C)Cc3ccccc3)c2-n2cccc2)cc1`, the Potency entry is “inactive”.

With `COc1ccccc1NC(=O)CN1C(=O)c2ccccc2Sc2ccc(C(=O)N3CCCC3)cc21`, the Potency result was “inactive”.

Turning to `CSC1=N/C(=C\C=C\c2cccs2)C(=O)S1`, the Potency is 16.9 µM (active).

`O=C(Nc1ccc(NC(=O)c2ccco2)c(Cl)c1)c1cccc([N+](=O)[O-])c1`: the Potency result is “inactive”.

Consider `Cc1ccc(OC(=O)CSc2nnc(-c3cccs3)o2)cc1`, for which the Potency result was “inactive”.

For the compound `COC(=O)c1ccc(OC(=O)c2cnccn2)cc1`, the Potency result was “inactive”.

Take `COc1ccc(CNC(=O)c2ccc(Br)s2)cc1OC`: the Potency result was “inactive”.

In the case of `COc1ccccc1N1CCN(S(=O)(=O)CCNC(=O)COc2ccc(F)cc2)CC1`, the Potency result is “inactive”.

In the case of `COc1ccc(CC(=O)Nc2ccc(-c3nc4ccccc4s3)c(C)c2)cc1`, the Potency entry was “inactive”.

As for `CCCCCc1ccc(-c2ccc(OCC)cc2)nc1`, the Potency is 10.7 µM (active).

For the compound `Cc1cc(C)c(S(=O)(=O)N2CCC(C(=O)OCc3c(C)noc3C)CC2)c(C)c1`, the Potency entry is “inactive”.

Regarding `COc1cccc(C(=O)N(Cc2cccc(Cl)c2)Cc2ccco2)c1`, the Potency result was “inactive”.

As to `O=C(COc1ccc(Cl)cc1)Nc1ccc2oc(=O)ccc2c1`, the Potency result was “inactive”.

With `O=C(CN1C(=O)C2C3C=CC(C3)C2C1=O)Nc1nc(-c2ccccn2)cs1` (configuration not stated), the Potency entry was “inactive”.

Turning to `Cc1cccc(OCC(=O)Nc2ccc(NC(=O)c3ccco3)c(C)c2)c1`, the Potency entry was “inactive”.

Consider `O=C(CSc1nccn1Cc1ccc(F)cc1)NCc1ccccc1`, for which the Potency entry is “inactive”.

Regarding `CC1CCCN(S(=O)(=O)c2ccc3[nH]c(=O)cc(C(=O)NCCc4ccc(Cl)cc4)c3c2)C1` (configuration not stated), the Potency result was “inactive”.

As to `CSCc1ccc(C(=O)Nc2cc(C)cc(C)c2)cc1`, the Potency was 2.13 µM (active).

On to `Cc1oc(-c2ccccc2F)nc1CN1CCC(C(=O)NCCc2ccc(Cl)cc2)CC1`, for which the Potency result is “inactive”.

Turning to `CCc1ccc(NC(=O)Cn2c(=O)n(CCC(=O)NCc3ccc4c(c3)OCO4)c(=O)c3ccccc32)cc1`, the Potency result is “inactive”.

Take `Cc1ccc(-n2c(C)cc(/C=N\NC(=O)CC(=O)NC(C)C)c2C)cc1`: the Potency was 13.5 µM (active).

Consider `O=C(Nc1ccc(Br)cc1)c1cc2nc(-c3ccccc3)cc(-c3ccccc3)n2n1`, for which the Potency result was “inactive”.

As to `Cn1cncc1COC(=O)c1ccc(Cl)cc1`, the Potency result was “inactive”.

`COc1cc(Cl)ccc1Nc1ncc(C(=O)N2CCN(c3ccccc3OC)CC2)c2ccccc12`: the Potency entry is “inactive”.

Take `CSc1ccc(CCNC(=O)CS(=O)(=O)Cc2nc(-c3ccccc3F)oc2C)cc1`: the Potency entry is “inactive”.

For `Cc1cc(C(=O)O)ccc1[N+](=O)[O-]`, the Potency entry was “inactive”.

With `COc1cccc(C(=O)Nc2ccc3nc4n(c(=O)c3c2)CCCCC4)c1`, the Potency is 16.9 µM (active).

For `Cc1sc2ncnc(SCC(=O)Nc3ccc(CN4CCCC4)cc3)c2c1C`, the Potency result is “inactive”.

Regarding `CCOc1cc(/C=N/NC(=O)c2cc(-c3ccccc3)nc3ccccc23)ccc1O`, the Potency is 16.9 µM (active).

As to `Cn1c(=O)n(C)c2cc(/C=N/NC(=O)c3cccc(Br)c3)ccc21`, the Potency entry is “inactive”.

Regarding `COc1ccc(NS(=O)(=O)c2cc3c4c(c2)CC(=O)N4CCC3)cc1Cl`, the Potency entry is “inactive”.

With `Cc1ccc(CSc2oc(-c3cccs3)nc2S(=O)(=O)c2ccc(C)cc2)cc1`, the Potency entry was “inactive”.

With `CCOC(=O)C1CCCN(S(=O)(=O)c2cc(-c3cc(C)no3)ccc2OC)C1` (configuration not stated), the Potency entry was “inactive”.

Regarding `CCOC(=O)c1c(S(=O)(=O)N2CCCC(C(=O)NCc3cccc(C)c3)C2)c(C)n(C)c1C` (configuration not stated), the Potency result was “inactive”.

Consider `CCN(CC)C(=O)Oc1ccc(OC(=O)N(CC)CC)cc1`, for which the Potency result was “inactive”.

As to `COc1ccc(C(=O)CSc2c(C(C)C)cnc3c2c(=O)n(C)c(=O)n3C)cc1`, the Potency entry was “inactive”.

Turning to `O=C(NC1CCCC1)c1cc(-c2ccccc2)on1`, the Potency is 5.36 µM (active).

Turning to `CC(C)(C)C1CCc2c(sc3nc(SCC(N)=O)nc(N)c23)C1` (configuration not stated), the Potency is 4.78 µM (active).

With `CCOC(=O)c1c(NC(C)=O)sc2c(O)c(Br)ccc12`, the Potency entry is “inactive”.

On to `CCOc1ccc(N(Cc2ccccc2)C(=O)c2nc(SCC)ncc2Cl)cc1`, for which the Potency entry is “inactive”.

`O=C(Nc1ccccc1)Nc1nc2ccccc2s1`: the Potency was 0.849 µM (active).

On to `Cc1onc(C(=O)NN)c1-c1csc(COc2ccccc2)n1`, for which the Potency entry was “inactive”.

As to `COc1ccc(OC)c(/C=N/NC(=O)CSc2nnc(C)n2-c2ccccc2)c1`, the Potency result was “inactive”.

For the compound `COc1ccccc1-c1cc(C(=O)N2CCCCC2)no1`, the Potency is 5.36 µM (active).

As to `COc1cc(C(=O)OCC(=O)NC(C)CCc2ccccc2)cc(OC)c1OC` (configuration not stated), the Potency entry is “inactive”.

For the compound `Cc1nc(SCC(=O)Nc2ccc(C(=O)O)cc2)n[nH]1`, the Potency result was “inactive”.

For `COc1ccc(-c2cc(C(F)(F)F)nc(SCC(=O)N(C)Cc3ccccc3)n2)cc1OC`, the Potency result was “inactive”.

As for `CCC1C(=O)c2ccccc2N(C)C1=O` (configuration not stated), the Potency result is “inactive”.

As to `Cc1c(C(=O)NC2CCCCC2)oc2ccccc12`, the Potency was 15.1 µM (active).

As to `COc1ccccc1NC(=O)c1cc(Cl)nnc1Cl`, the Potency entry is “inactive”.

As for `COC(=O)c1sc(-c2ccc(C(C)(C)C)cc2)cc1NC(=O)/C=C/C(=O)O`, the Potency was 1.51 µM (active).

Consider `CCOC(=O)C1CCN(c2nc3c(S(=O)(=O)c4ccc(CC)cc4)nnn3c3ccc(Cl)cc23)CC1`, for which the Potency entry is “inactive”.

Regarding `O=C(NCCCN1CCOCC1)c1cc2c(s1)CCC2`, the Potency entry was “inactive”.

Take `CCC(=O)c1ccc(OCC(=O)Nc2ccc(N3CCCCC3)cc2)cc1`: the Potency result is “inactive”.

Take `COc1cccc(NC(=O)c2csnn2)c1`: the Potency result is “inactive”.

Take `O=C(c1ccc2nc(N3CCOCC3)sc2c1)N1CCN(c2ccc(Cl)cc2)CC1`: the Potency entry was “inactive”.

Regarding `CSCCC(C(=O)NC1=NCCS1)N1C(=O)c2ccccc2C1=O` (configuration not stated), the Potency result was “inactive”.

In the case of `O=C(Nc1ccccc1)O/N=C1\CCCCC1c1ccc([N+](=O)[O-])cc1[N+](=O)[O-]` (configuration not stated), the Potency result was “inactive”.

Consider `Cc1ccc(C(=O)Nc2ccc3c(c2)OCO3)cc1S(=O)(=O)N1CCCCC1`, for which the Potency is 16.9 µM (active).

As to `CCOC(=O)c1cc(NC(=O)c2ccc(F)cc2)c(=O)n2c1oc1ccccc12`, the Potency result was “inactive”.

On to `Cc1noc(NS(=O)(=O)c2ccc(NC(=O)c3oc4ccc(F)cc4c3C)cc2)c1C`, for which the Potency is 15.1 µM (active).

With `CCc1ccccc1N1CC(c2nc3ccccc3n2CCCCOc2ccccc2)CC1=O` (configuration not stated), the Potency entry was “inactive”.

With `O=C(Cc1ccsc1)N1CCN(S(=O)(=O)c2cc(C(F)(F)F)cc(C(F)(F)F)c2)CC1`, the Potency entry is “inactive”.

With `CCOc1ccc(OCC(=O)Nc2c3c(nn2C(C)(C)C)CS(=O)(=O)C3)cc1`, the Potency result is “inactive”.

On to `CC1=Nc2cc(C(=O)NCc3ccc(C)cc3)ccc2Sc2ccc(Cl)cc21`, for which the Potency result was “inactive”.

Take `COc1cc(Cl)c(C)cc1NC(=O)CN1CCCCCC1`: the Potency entry is “inactive”.

With `CCOC(=O)c1c(NC(=O)c2ccc(S(=O)(=O)N3CCCC(C)C3)cc2)sc2c1CCN(C(C)C)C2` (configuration not stated), the Potency result is “inactive”.

Consider `CC12C(=O)N(c3ccccc3)C(=O)C1C(c1ccccc1)N1CCCN12` (configuration not stated), for which the Potency entry is “inactive”.

Turning to `CCCC(=O)Nc1nc2ccc(NC(=O)c3cccnc3)cc2s1`, the Potency entry was “inactive”.

With `Cc1cc(C)c(/C=C/c2onc(C)c2S(=O)(=O)N2CCC(C(=O)Nc3ccc(Cl)cc3C)CC2)c(C)c1`, the Potency entry was “inactive”.

`COc1ccc(NS(=O)(=O)c2cc3c(cc2C)N(C(C)=O)CCO3)cc1`: the Potency result was “inactive”.

Regarding `Cc1ccc(-c2noc(-c3ccccc3C(=O)NCC3CCCO3)n2)cc1` (configuration not stated), the Potency is 4.78 µM (active).

Turning to `COc1cc(C(=O)Nc2ccc(-n3c(C)nc4ccccc4c3=O)cc2)cc(OC)c1OC`, the Potency result is “inactive”.

For `O=C(CSc1ncc(CO)n1Cc1ccc(Cl)cc1)NCc1ccc(F)cc1`, the Potency result was “inactive”.

Consider `CCCOC1CCCN(C(=O)c2cc(COc3cncc(Cl)c3)on2)C1` (configuration not stated), for which the Potency is 10.7 µM (active).

For `Cc1ccccc1CN1CCN(C(=O)c2cccc(F)c2)CC1`, the Potency entry was “inactive”.

For `O=C(OCC(=O)N1CCCC1)c1ccco1`, the Potency result is “inactive”.

Turning to `COc1ccccc1-c1nc(C(F)(F)F)c(OC)o1`, the Potency result was “inactive”.

Regarding `CCc1nnc2c3ccccc3nc(N3CCN(c4ccc(C)cc4C)CC3)n12`, the Potency entry was “inactive”.

Take `COc1ccc(-c2[nH]ncc2/C=N/NC(=O)c2cc(Br)ccc2O)c(OC)c1`: the Potency result was “inactive”.

Regarding `O=C(Nc1ccc(-c2csc(Nc3cccc(C(F)(F)F)c3)n2)cc1)c1cccc(C(F)(F)F)c1`, the Potency entry is “inactive”.

With `Cc1ccccc1Cn1nc(C)c(NC(=O)c2cc(-c3ccc(F)cc3)on2)c1C`, the Potency result was “inactive”.

With `CCCC(NS(=O)(=O)c1ccc(OC)cc1)C(=O)O` (configuration not stated), the Potency entry was “inactive”.

Consider `Cc1c(C)n(Cc2ccc(Cl)cc2)c2ccc(C(=O)N3CCN(c4ccccc4F)CC3)cc12`, for which the Potency result was “inactive”.

As for `CCCCN(CC(=O)Nc1cccc(S(=O)(=O)N2CCCC2)c1)Cc1nc2ccccc2c(=O)[nH]1`, the Potency entry is “inactive”.

Turning to `COc1ccc([N+](=O)[O-])cc1NC(=O)CCc1ccccc1`, the Potency entry is “inactive”.

Consider `N#Cc1ccccc1NC(=O)c1cccc(COc2ccc(Cl)cc2Cl)c1`, for which the Potency is 13.5 µM (active).

In the case of `Cc1c(Cl)cccc1NC(=O)NCCCN1CCCC1=O`, the Potency entry is “inactive”.

In the case of `COc1ccc(OC)c(S(=O)(=O)Nc2cccc(-c3ccc4nncn4n3)c2)c1`, the Potency result is “inactive”.

As for `N#CCN(C(=O)COC(=O)C1CC2CCCC(C1)C2=O)c1ccccc1` (configuration not stated), the Potency result is “inactive”.

In the case of `NS(=O)(=O)c1cc(C(=O)NCCOc2ccccc2)c(Cl)cc1Cl`, the Potency entry is “inactive”.

As for `O=c1c2ccccc2ncn1/N=C/c1ccccc1`, the Potency is 1.69 µM (active).

`CCOC(=O)c1c(-c2ccc(OC)cc2)oc2ccc(OCc3ccc(C(=O)OC)cc3)cc12`: the Potency result is “inactive”.

Take `Cc1ccnc(-n2sc3ccccc3c2=O)n1`: the Potency is 9.53 µM (active).
